From PubChem
rTrxR1 inhibitor – blocks rat thioredoxin reductase 1. O89049. recombinant rTrxR1, NADPH fluorescence consumption, selenite substrate. Potency, µM (highest dose often 114 µM), actives largely listed as inhibitors. 390,000 tested, 1% active. AID 588453; also: nearly all actives have a fitted effect of over 65% in size
Target sequence (O89049 whole entry, looked up): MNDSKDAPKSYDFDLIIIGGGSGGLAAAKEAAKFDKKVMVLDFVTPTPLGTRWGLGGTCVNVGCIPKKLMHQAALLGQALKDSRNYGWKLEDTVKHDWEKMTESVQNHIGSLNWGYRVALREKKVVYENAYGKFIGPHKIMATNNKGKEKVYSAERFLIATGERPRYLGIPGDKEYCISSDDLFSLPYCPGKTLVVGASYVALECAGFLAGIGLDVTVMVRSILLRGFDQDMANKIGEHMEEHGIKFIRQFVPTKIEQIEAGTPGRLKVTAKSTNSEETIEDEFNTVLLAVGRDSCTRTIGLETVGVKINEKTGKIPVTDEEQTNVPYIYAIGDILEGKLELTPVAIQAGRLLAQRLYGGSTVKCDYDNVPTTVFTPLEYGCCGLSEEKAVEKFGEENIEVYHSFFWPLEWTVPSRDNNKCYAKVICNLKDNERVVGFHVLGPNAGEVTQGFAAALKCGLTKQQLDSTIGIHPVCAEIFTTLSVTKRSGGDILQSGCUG
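Rat TrxR1 (90 nM in the dispensed reagent) was pre-reduced with 400 uM NADPH for 5 min at room temperature, then incubated with compound for 15 min. After 400 uM selenite was added, NADPH fluorescence (Ex 340/Em 450 nm) was followed for 8 min.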
TrxR1 substrate – rat thioredoxin reductase 1 substrate activity; 390,000 tested, 0.01% active; Potency, µM (top dose mostly 114 µM); O89049; purified TrxR1 substrate turnover, NADPH consumption readout; also: nearly all actives have a fitted effect of over 50% in size
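Rat TrxR1, dispensed at 90 nM, was prereduced with 400 uM NADPH (final) for 5 min at ~22 deg C, then incubated with compound 15 min before 400 uM selenite. A first-read NADPH fluorescence drop versus no-compound background flagged substrates.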
12-LOX inh – inhibitors of human 12S-lipoxygenase ALOX12. P18054. 580,000 tested, 1.1% active. Potency, µM (highest dose often 108 µM), usual class: inhibitors. AID 1671190. purified 12hLO, xylenol orange hydroperoxide absorbance
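Purified human 12hLO at 150 nM in 25 mM Hepes, 0.01% Triton X-100, pH 7.0, preincubated 15 min at room temperature with compound. Reaction started with 40 uM arachidonic acid, 30 min at room temperature. Hydroperoxide measured by Fe-xylenol orange, 573/405 nm absorbance ratio.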
IDH1 R132H inh – human IDH1 R132H inhibition; IDH1-R132H enzyme, NADPH consumption, diaphorase/resazurin fluorescence; 390,000 tested, 0.093% active; AID 602179; Potency, µM (highest dose often 76.6 µM), hits mostly inhibitors; O75874; also: nearly all actives have a fitted effect of over 65% in size
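IDH1-R132H (0.5 ug/mL dispensed) in pH 7.5 Tris buffer was preincubated 30 min with compound, then given a substrate mix of 0.016 mM NADPH and 2 mM alpha-KG for 80 min at room temperature; remaining NADPH was read by diaphorase/resazurin fluorescence.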
GRP78 ERSR act – induces the endoplasmic reticulum stress response in human glioma cells; U87-MG GRP78 promoter luciferase reporter, 16 h; 420,000 tested, 0.02% active; Potency, µM, usual class: activators; AID 602332; also: series mostly up to about 76 µM; nearly all actives have a fitted effect of over 35% in size
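Stably transfected U87-MG human glioma cells carrying a GRP78-based luminescent sensor were seeded at 1000 cells/well, pin-dosed with compounds and incubated 16 h. Luciferase reagent was then added, and end-point luminescence was read after 10 min at room temperature.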
Anesthetic bind – binds horse apoferritin like a general anesthetic. P02791. apoferritin/1-aminoanthracene competitive binding, fluorescence. Potency, µM (top dose mostly 77.5 µM), most hits filed as inhibitors. 350,000 tested, 0.074% active. AID 485281; also: nearly all actives have a fitted effect of over 20% in size
Target sequence (P02791 2-175 limits assumed): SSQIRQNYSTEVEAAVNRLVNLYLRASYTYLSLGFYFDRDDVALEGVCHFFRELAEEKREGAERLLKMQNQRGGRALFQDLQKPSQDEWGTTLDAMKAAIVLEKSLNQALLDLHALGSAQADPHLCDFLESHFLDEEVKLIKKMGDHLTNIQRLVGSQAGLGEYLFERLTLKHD
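Apoferritin-based anesthetic binding model; compound displacement of fluorescent 1-AMA measured as endpoint fluorescence after 10 minutes at room temperature, scaled to free-ligand and complex controls.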
A number is an active result; [ ] = remark or other dose. Only some compounds are listed: those with a hit (about 1.7% of all), similar ones and a draw of the others. Calls follow the shape of the dose curve; as a rule, active = well fitted curve in the direction sought with a large enough effect; inconclusive = small, poorly fitted or top-dose-only effect, or another doubt; inactive = no such curve, though single readings can be large; an effect the other way counts as inactive or inconclusive.

How did COc1ccc(C(=O)NCC2CCN(C(=O)C(=O)c3cc4ccccc4o3)CC2)cc1 do in these assays?
12-LOX inh: inactive

Results for O=C(OCC(=O)N1CCc2ccccc21)c1cc(Cl)ccc1[N+](=O)[O-] ?
12-LOX inh: inactive

Results for Cc1ccc(C(=O)N2CCC3(CC2)NC(=O)N(c2ccc(F)cc2)N3)cc1 ?
12-LOX inh: 3.2µM

What do the screens show for `COc1cc2c(cc1OC)C(Cc1ccc(O)cc1)NCC2` (centres undefined)?
rTrxR1 inhibitor: inactive; TrxR1 substrate: inactive; 12-LOX inh: inactive; IDH1 R132H inh: inactive; GRP78 ERSR act: inactive; Anesthetic bind: inactive

Results for Clc1ccc(N/N=C/c2cccc(Cl)c2Cl)cc1Cl ?
12-LOX inh: 1µM

How did Cc1ccc(S(=O)(=O)Nc2cccc(C(N)=O)c2)cc1F do in these assays?
12-LOX inh: inactive

What do the screens show for `COC(=O)c1sc(=S)n(-c2cccc(OC)c2)c1N`?
12-LOX inh: 13µM

How did Cc1ccc(S(=O)(=O)c2nc(-c3ccccc3)oc2N2CCCC2)cc1 do in these assays?
rTrxR1 inhibitor: 6.3µM; TrxR1 substrate: inactive; 12-LOX inh: inactive; IDH1 R132H inh: inactive; GRP78 ERSR act: inactive

How did CCCCCCc1ccc(C(=O)CCN(C)C)cc1 do in these assays?
rTrxR1 inhibitor: 10µM; TrxR1 substrate: inactive; GRP78 ERSR act: inactive; Anesthetic bind: inconclusive

What do the screens show for `CC(C)NC(=O)CNC(=O)C(=O)Nc1cccc2[nH]ccc12`?
12-LOX inh: inactive

What do the screens show for `Cc1ccc(-c2csc(NS(=O)(=O)c3cccc(F)c3)n2)o1`?
rTrxR1 inhibitor: inconclusive; TrxR1 substrate: inactive; 12-LOX inh: 15.8µM; IDH1 R132H inh: inactive; GRP78 ERSR act: inactive

How did Cc1ccc(-c2cc(C(=O)OC(C)C(=O)NC3CCCC3)c3ccccc3n2)o1 (centres undefined) do in these assays?
12-LOX inh: 6.31µM

What do the screens show for `O=C(Nc1ccncc1)C1C(=O)c2ccccc2N(Cc2ccccc2)C1=O` (centres undefined)?
rTrxR1 inhibitor: inactive; TrxR1 substrate: inactive; GRP78 ERSR act: inactive

What do the screens show for `Clc1ccc(-c2nnc(-c3ccco3)nc2N2CCCCC2)cc1`?
rTrxR1 inhibitor: 6.3µM; TrxR1 substrate: inactive; 12-LOX inh: inconclusive; IDH1 R132H inh: inactive; GRP78 ERSR act: inactive; Anesthetic bind: inactive

What do the screens show for `CN(C)S(=O)(=O)c1ccc2nc(NC(=O)c3cccnc3)sc2c1`?
rTrxR1 inhibitor: inactive; TrxR1 substrate: inactive; 12-LOX inh: inactive; IDH1 R132H inh: inactive; GRP78 ERSR act: inactive; Anesthetic bind: inactive

Results for CC[C@@]1(c2ccccc2C)C(=O)N(C(=O)OC)N1C(=O)OC ?
rTrxR1 inhibitor: 5.6µM; TrxR1 substrate: inactive; 12-LOX inh: inactive; IDH1 R132H inh: inactive; GRP78 ERSR act: inactive; Anesthetic bind: inactive

Results for Cc1nc(C)c(CN2CCOC[C@H](Oc3ccc(S(C)(=O)=O)cc3)C2)s1 ?
12-LOX inh: inactive

What do the screens show for `O=C(Nc1nnc(C2=COCCO2)o1)c1ccc(Cl)cc1`?
rTrxR1 inhibitor: inactive; TrxR1 substrate: inactive; 12-LOX inh: 40µM; IDH1 R132H inh: inactive; GRP78 ERSR act: inactive; Anesthetic bind: inactive

What do the screens show for `Cc1ccccc1-c1ccc2ncnc(NC3CC3)c2c1`?
12-LOX inh: inactive; GRP78 ERSR act: inactive

Results for COc1cccc(-c2nn(C)c3sc(C(=O)NCc4ccc(C)o4)cc23)c1 ?
rTrxR1 inhibitor: 32µM; TrxR1 substrate: inactive; 12-LOX inh: inconclusive; IDH1 R132H inh: inactive; GRP78 ERSR act: inactive; Anesthetic bind: inactive

What do the screens show for `Cc1ccc(C(=O)Oc2ccc3c(C(C)C)cc(=O)oc3c2)cc1S(C)(=O)=O`?
12-LOX inh: inactive

How did O=C(O)c1cccc2c1C(=O)c1ccccc1C2=O do in these assays?
rTrxR1 inhibitor: inactive; TrxR1 substrate: inactive; 12-LOX inh: inactive; IDH1 R132H inh: inactive; GRP78 ERSR act: inactive; Anesthetic bind: inactive

What do the screens show for `Cc1sc(/N=C/c2ccc(C(C)(C)C)cc2)c(C#N)c1C`?
12-LOX inh: inactive

How did COc1cc(OC)cc(C(=O)NC(=S)Nc2ccc(Cl)c(C(=O)O)c2)c1 do in these assays?
rTrxR1 inhibitor: inconclusive; TrxR1 substrate: inactive; 12-LOX inh: 28.2µM; IDH1 R132H inh: inactive; GRP78 ERSR act: inactive; Anesthetic bind: inactive

What do the screens show for `Cc1c(CNCc2ccc(OC(C)C)cc2)c(C(=O)O)c(C)n1Cc1cccc(F)c1`?
12-LOX inh: inactive

How did Cc1ccc(C)c(Nc2nc3ccccc3nc2NS(=O)(=O)c2ccc(F)cc2)c1 do in these assays?
12-LOX inh: inactive

What do the screens show for `CS(=O)(=O)Nc1cccc(-c2cncnc2NCc2ccccc2)c1`?
12-LOX inh: 40µM; GRP78 ERSR act: inactive

How did O=C(Cc1cccc2ccccc12)NC(=S)Nc1cccc(C(=O)O)c1 do in these assays?
rTrxR1 inhibitor: inactive; TrxR1 substrate: inactive; 12-LOX inh: 35.5µM; IDH1 R132H inh: inactive; GRP78 ERSR act: inactive; Anesthetic bind: inactive

What do the screens show for `CSc1ccc(CNC(=O)CCn2ccc3cc(S(=O)(=O)N4CCC(C)CC4)ccc32)cc1`?
rTrxR1 inhibitor: inactive; TrxR1 substrate: inactive; 12-LOX inh: inconclusive; IDH1 R132H inh: inactive; GRP78 ERSR act: inactive; Anesthetic bind: inactive

What do the screens show for `Cn1c(NCc2ccc3c(c2)OCO3)nc2c1c(=O)n(Cc1ccc(F)cc1)c(=O)n2C`?
12-LOX inh: inactive

What do the screens show for `Cc1ccc(C(=O)N2CCC3(CC2)NC(=O)N(c2cccc(Cl)c2)N3)c(C)c1`?
12-LOX inh: 1.4µM

What do the screens show for `CCN(CC)C(=S)Sc1ccc([N+](=O)[O-])cc1`?
12-LOX inh: 5.6µM

How did COc1cccc(CCC(=O)N2CCC(C3CCN(S(C)(=O)=O)CC3)C2)c1 (centres undefined) do in these assays?
12-LOX inh: inactive

Results for Cc1ccc(-c2nc3c(c(=O)[nH]c(=O)n3Cc3ccccc3)n2C)o1 ?
rTrxR1 inhibitor: 31.6µM; TrxR1 substrate: inactive; 12-LOX inh: inactive; IDH1 R132H inh: inactive; GRP78 ERSR act: inactive; Anesthetic bind: inactive

Results for CCC(=O)N(C)/C=C1\Sc2ccccc2C1=O ?
rTrxR1 inhibitor: inactive; TrxR1 substrate: inactive; 12-LOX inh: inconclusive; IDH1 R132H inh: inactive; GRP78 ERSR act: inactive; Anesthetic bind: inactive

Results for O=C(O)CN1C(=O)/C(=C\c2ccccc2OCc2ccccc2)SC1=S ?
12-LOX inh: inconclusive; IDH1 R132H inh: inactive; GRP78 ERSR act: inactive

Results for CC1CC2=C(NC(=S)NC2c2cccc(F)c2)/C(=C/c2cccc(F)c2)C1 (centres undefined) ?
rTrxR1 inhibitor: inactive; TrxR1 substrate: inactive; 12-LOX inh: 28µM; IDH1 R132H inh: inactive; GRP78 ERSR act: inactive; Anesthetic bind: inactive
